In PubChem BioAssay AID1069 (NMMLSC, 2008):

test: LNCaP granularity increase inducers, single-point recheck – cell-based, side scatter shift, flow cytometry, confirmation (AID 1069); details: LNCaP differentiation, 4 d, side scatter shift, at 10 µM, stronger effect = higher value;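 further: LNCaP human prostate cancer cells in low-serum medium with charcoal-stripped FBS; percent of cells with raised granularity gated so DMSO controls show 10%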

Compound | side scatter shift [%]
COc1ccccc1NC(=O)c1nc[nH]c1C(=O)Nc1ccccc1OC | 5.65
Cc1oc(-c2cccc(Cl)c2)nc1CN1CCCC(C(=O)NC(C)c2ccc3c(c2)OCCO3)C1 (configuration not stated) | 1.65
Cc1oc(-c2ccc(Cl)cc2)nc1CN1CCC(C(=O)N2CCN(Cc3ccccc3)CC2)CC1 | 53.7
COc1ccc(S(=O)(=O)Nc2ccc(F)c(Cl)c2)cc1OC | 6.75
Cc1oc(-c2ccc(Cl)cc2)nc1CN1CCCC(C(=O)N2CCN(C(=O)c3ccco3)CC2)C1 (configuration not stated) | 3.65
Nc1cccc2cnccc12 | 6.95
Cc1ccc(C(=O)/C=C/Nc2cccc(O)c2)cc1 | 4.85
CCOC(=O)c1ccccc1NC(=O)Cn1c(-c2nonc2N)nc2ccccc21 | 27.1
c1ccc(CSc2nnc(-c3cccs3)n2Cc2ccco2)cc1 | 6.7
O=C(NCCCN1CCN(c2ccc(F)cc2)CC1)c1cccc(N2CCCC2=O)c1 | 13.7
CCOC(=O)N1CCN(C(=O)CCc2c(C)nc3c(c(C)nn3-c3ccc(C)c(C)c3)c2C)CC1 | 6.6
CCc1ccc(-c2nc(CN3CCC(C(=O)NCc4ccco4)CC3)c(C)o2)cc1 | 16.5
CC(C)(C)OC(=O)N1CCC(C(=O)N2CCCCCC2)CC1 | 7.5
COc1ccc(C(CC(=O)O)NC(=O)Cc2ccccc2)cc1 (configuration not stated) | 3.1
O=c1cc(N2CCN(c3ccc(F)cc3)CC2)[nH]c(=O)n1C1CCCCC1 | 5.4
Cc1ccccc1-c1nc(CN2CCC(C(=O)N3CCC(C(N)=O)CC3)CC2)c(C)o1 | 10.9
Cc1ccc(CN2CCSc3ccc(C(=O)N4CCN(c5ncccn5)CC4)cc32)cc1 | 7.2
